A selection: hits, their analogues and other compounds. The true share with any hit is near 6.2%.
FMDV antiviral: foot and mouth disease virus antiviral activity. Potency, µM (titrated, usually from 57.9 µM), most hits filed as inhibitors. FMDV antiviral cell-based qHTS. AID 1159524. 410,000 tested, 1.2% active; calls by dose curve; tested in HEK293T cells; note: read-out not given here; nearly all actives have a fitted effect of over 45% in size
LASV entry inh: Lassa virus entry inhibition | 300,000 tested, 1.2% active | Lassa virus pseudotype entry inhibition, cell reporter | Potency, µM (highest dose often 37.9 µM), hits mostly inhibitors; calls by dose curve; tested in HEK293 cells; note: nearly all actives have a fitted effect of over 50% in size
HCMV antiviral: inhibitors of human cytomegalovirus; activity change, negative = inhibition, % at 57.5 µM; 410,000 tested, 4.5% active; HFF cells, HCMV-luciferase reporter, 72 h; hits give low values; in the data active = activity change below about -60%; inconclusive = no clear call, values can overlap the other calls; inactive = above about -39%
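Screen run at 2 compound doses on HFFs infected with reporter HCMV, MOI 1 PFU/cell. Luciferase activity from cell lysates at 72 h post infection gave inhibition relative to buffer-only and Salinomycin wells.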
Marburg entry inh: inhibitors of Marburg virus binding or cell entry; Marburg virus pseudotyped entry inhibition, cell reporter; Potency, µM (top dose mostly 37.8 µM), actives largely listed as inhibitors; 300,000 tested, 1.8% active; calls by dose curve; tested in HEK293 cells
Each line names hits and unclear results; the compound was inactive in the other large screens.

Cc1ccccc1NC(=O)c1ccc(F)c(S(=O)(=O)N2CCN(c3ccccn3)CC2)c1	FMDV antiviral 22µM, LASV entry inh inconclusive, HCMV antiviral inconclusive
COc1ccc(S(=O)(=O)N(C)CC(=O)N2CCN(C)CC2)cc1Cl	HCMV antiviral -100.4 (no result: LASV entry inh, Marburg entry inh)
COc1ccc(CN(C(=O)c2ccc(C)cc2)c2cccc(N)c2)cc1	none (no result: LASV entry inh, Marburg entry inh)
O=C(c1ccc(NS(=O)(=O)c2ccc(F)cc2)cc1)N1CCCCC1	none
CC(=O)c1cc(-c2ccccc2)n(CCC(=O)NC2CCCCCCC2)c1C	none
COc1ccc(-n2nc([N+](=O)[O-])c(=NCc3cccnc3)n2O)cc1	LASV entry inh inconclusive, Marburg entry inh inconclusive
Cc1nn2c(N3CCN(C4CCCC4)CC3)cc(C(C)(C)C)nc2c1-c1ccccc1	none
Cc1cc(Nc2ccccc2)n(-c2ccccc2)n1	Marburg entry inh inconclusive
CCC1Oc2ccc(C)cc2N(CC(=O)NC2CCCCC2)C1=O (stereo not given)	none
CCCCCCCCCn1c2c(c(=N)c3c1CCC3)CCC2	FMDV antiviral 5.62µM, LASV entry inh 1.41µM, Marburg entry inh inconclusive (no result: HCMV antiviral)
CCCN(C(=O)C1CCCN(c2ncnc3c2nc2n3CCCCC2)C1)c1ccccc1C (stereo not given)	none (no result: FMDV antiviral, LASV entry inh, Marburg entry inh)
COc1ccc2c(c1)CCc1cnc(-n3ncc(C(=O)N(C)CCc4ccccn4)c3C)nc1-2	none (no result: LASV entry inh, HCMV antiviral, Marburg entry inh)
CCCCn1c(SCC(=O)N(CC)C2CCS(=O)(=O)C2)nc2cc(S(N)(=O)=O)ccc21 (stereo not given)	HCMV antiviral inconclusive
CCOc1cc(CNc2ccc(Br)cc2)cc(Br)c1OCC(=O)NC(C)(C)C	FMDV antiviral inconclusive, HCMV antiviral inconclusive
C=CS(=O)(=O)c1sc(Cl)c(N2CCOCC2)c1[N+](=O)[O-]	FMDV antiviral 25µM, LASV entry inh 3.2µM, HCMV antiviral -72, Marburg entry inh 5µM
CCc1ccc(-c2cc(C)no2)cc1S(=O)(=O)N1CCOc2ccccc21	FMDV antiviral inconclusive, LASV entry inh inconclusive, HCMV antiviral -74, Marburg entry inh inconclusive
CN(Cc1cccs1)[C@H]1CC[C@@]23CCCN2C(=O)CCC[C@H]3[C@H]1Cc1ccccc1	none (no result: FMDV antiviral, LASV entry inh, Marburg entry inh)
Cc1cccc(Nc2nc3c(s2)CCCC3)c1	LASV entry inh inconclusive, Marburg entry inh inconclusive
COc1ccc(Nc2nc(-c3cccs3)nc3ccccc23)cc1	FMDV antiviral inconclusive, HCMV antiviral -102.5, Marburg entry inh inconclusive
COc1cc(=O)n2c(c1C(=O)N(C)Cc1cscn1)CCN(C(=O)c1ccc(C)c(C)c1)CC2	none (no result: LASV entry inh, HCMV antiviral, Marburg entry inh)
COc1ccc(NC(=O)COC(=O)c2cc(OC)c(OC)cc2NC(=O)c2ccco2)cc1OC	HCMV antiviral -66
CC(=O)/C(=N\Nc1ccc(Cl)cc1Cl)Sc1nnc(-c2ccccc2)n1-c1ccccc1	none
Cc1ccc(Nc2nc(N)nc(CN3CCc4ccccc4C3)n2)cc1	LASV entry inh 23µM, Marburg entry inh inconclusive
Cn1nnnc1SCCCNCc1cccc(OCc2ccccc2F)c1	Marburg entry inh inconclusive
CC(=O)NC(c1ccccc1)c1cc([N+](=O)[O-])c2cccnc2c1O (stereo not given)	LASV entry inh inconclusive, Marburg entry inh inconclusive
N#Cc1cccc(-c2nc3cnc(Nc4ccccc4)nc3n(C[C@H]3CCCO3)c2=O)c1	none (no result: LASV entry inh, HCMV antiviral, Marburg entry inh)
CCOC(=O)CCn1cnc2onc(-c3cc(OC)ccc3Cl)c2c1=O	none
Cc1ccc(S(=O)(=O)N(CC(=O)N2CCCCCC2)c2ccccc2)cc1	LASV entry inh 6.51µM
CCc1ccc(-c2cc(C)no2)cc1S(=O)(=O)N1CCN(c2ccc(OC)cc2)CC1	LASV entry inh inconclusive, HCMV antiviral -67, Marburg entry inh inconclusive
CC(C)Oc1cccc(C(=O)C2CCCN(Cc3ccc(Oc4ncccn4)cc3)C2)c1 (stereo not given)	FMDV antiviral inconclusive, HCMV antiviral inconclusive, Marburg entry inh inconclusive
O=C(NC(=S)N(CCCCO)C1CCCCC1)c1sc2ccccc2c1Cl	LASV entry inh inconclusive, HCMV antiviral inconclusive, Marburg entry inh 13µM (no result: FMDV antiviral)
COc1ccc(C(=O)NCCn2cc(SCC(=O)Nc3ccc4c(c3)OCCO4)c3ccccc32)cc1OC	FMDV antiviral inconclusive
CCCc1cc(=O)n2[nH]cc(-c3ccc(Cl)cc3)c2n1	FMDV antiviral inconclusive, LASV entry inh inconclusive, HCMV antiviral -96, Marburg entry inh inconclusive
COC(=O)c1c(C(=O)OC)c2c3ccccc3cc(-c3ccccc3)n2c1C(=O)OC	none (no result: FMDV antiviral, LASV entry inh, HCMV antiviral)
O=C(Nc1ccccc1)N(C1=NCCCCS1)c1ccccc1	HCMV antiviral -104
Cc1ccc(NCc2ccc(O)c3ncccc23)cc1	LASV entry inh inconclusive, Marburg entry inh inconclusive
Cc1cccc(N2CCN(C(=O)c3c(-c4ccccc4)noc3C)CC2)c1C	FMDV antiviral inconclusive, LASV entry inh inconclusive, Marburg entry inh 2.51µM
CCOc1ccc(-c2nc(CSCC(=O)NCc3ccc(Cl)cc3)c(C)o2)cc1	FMDV antiviral inconclusive, HCMV antiviral -66 (no result: Marburg entry inh)
COC(=O)c1cn(C(=O)c2ccc(OC)cc2)c2ccccc12	HCMV antiviral -65, Marburg entry inh inconclusive
Cc1cccc(N/N=C(\C#N)S(=O)(=O)C(C)(C)C)c1	none
O=C(OCn1ncc(Cl)c(Cl)c1=O)c1cccc(C(F)(F)F)c1	FMDV antiviral 14µM, LASV entry inh inconclusive, Marburg entry inh inconclusive (no result: HCMV antiviral)
CC1=NN(C(C#N)c2ccc(F)cc2)C(C)(C)C1 (stereo not given)	none
COc1ccc(CCNC(=O)CSc2cn(CCNC(=O)c3cccc(C(F)(F)F)c3)c3ccccc23)cc1OC	FMDV antiviral 22µM, LASV entry inh inconclusive, HCMV antiviral inconclusive, Marburg entry inh inconclusive
Cc1ccc(S(=O)(=O)c2nc(-c3ccc(F)cc3)oc2N2CCN(c3ccccc3)CC2)cc1	none
COc1ccc(-n2nc([N+](=O)[O-])c(=NC3CCN(Cc4ccccc4)CC3)n2O)cc1	HCMV antiviral -63, Marburg entry inh inconclusive
COc1ccc(OC)c(S(=O)(=O)N(C)CC(=O)N2CCN(c3cccc(Cl)c3)CC2)c1	FMDV antiviral inconclusive, HCMV antiviral -103.3, Marburg entry inh inconclusive
CCN1C[C@@H]2[C@@H]3C(=O)N(Cc4ccccc4)C(=O)[C@@H]3[C@](Cc3ccccc3)(C1=O)N2C(=O)c1ccc(Cl)cc1	HCMV antiviral -69 (no result: LASV entry inh, Marburg entry inh)
CCOC(=O)c1ccc(NC(=O)C2C3C=CC(C3)C2C(=O)O)cc1 (stereo not given)	Marburg entry inh inconclusive
CCc1nnc(NC(=O)c2ccc(S(=O)(=O)N3CCCCC3)cc2)s1	HCMV antiviral -66
Cc1cc(C(=O)N/N=C/c2ccc(-c3ccc([N+](=O)[O-])cc3C)o2)n[nH]1	none
COc1ccc(-c2nn3c(-c4ccc(C)cc4)nnc3c3ccccc23)cc1	none
O=C(NCCc1ccncc1)c1ccc2nc(Cc3cccc(Cl)c3)oc2c1	HCMV antiviral -70
N#CC1=C(N)NC(SCC(=O)O)=C(C#N)C12CCCC2	none
O=C(Nc1n[nH]c2cc(-c3cc(F)ccc3F)ccc12)C1CC1	LASV entry inh 25µM (no result: FMDV antiviral, HCMV antiviral, Marburg entry inh)
CN1CCN(NC(=O)c2cn(-c3ccccc3)nc2-c2ccc(OC(F)F)cc2)CC1	Marburg entry inh 7.1µM
Cc1ccc(-c2nc3cc(N)ccc3o2)cc1	LASV entry inh inconclusive, Marburg entry inh inconclusive
Cc1nnc(C)n1/N=C\c1cc(Br)cc(Br)c1O	none (no result: FMDV antiviral, LASV entry inh, HCMV antiviral)
Cc1c(C(=O)NCCC2=CCCCC2)oc2ccc(S(=O)(=O)N3CCOCC3)cc12	FMDV antiviral 14µM, LASV entry inh 8.2µM, HCMV antiviral -69, Marburg entry inh inconclusive

Compound activity: PubChem BioAssay, National Center for Advancing Translational Sciences (NCATS)
